In publication PMC9911399, “Two distinct binding modes provide the RNA-binding protein RbFox with extraordinary sequence specificity” one finds binding signal data, which are given here for 35 molecules.

B1: GCACGUU (DNA:RNA)
RNA: GGGAGACCGGAAUUCAGAUUGUCCGCACGUUUUAAAUCCCGUCGUAGCCACCA
DNA 1: CAATCTGAATTCCGGTCTCCC
DNA 2: TGGTGGCTACGACGGGATT
B2: GUUAAGG (DNA:RNA)
RNA: B1 RNA with C26U, A27U, C28A, G29A, U30G, U31G
DNA 1: CAATCTGAATTCCGGTCTCCC
DNA 2: TGGTGGCTACGACGGGATT
B3: UGUACAC (DNA:RNA)
RNA: GGGAGACCGGAAUUCAGAUUGUCCUGUACACUUAAAUCCCGUCGUAGCCACCA
DNA 1: CAATCTGAATTCCGGTCTCCC
DNA 2: TGGTGGCTACGACGGGATT
B4: GUCUCAC (DNA:RNA)
RNA: B3 RNA with U25G, G26U, U27C, A28U
DNA 1: CAATCTGAATTCCGGTCTCCC
DNA 2: TGGTGGCTACGACGGGATT
B5: GGGUCUA (DNA:RNA)
RNA: B1 RNA with C26G, A27G, C28U, G29C, U31A
DNA 1: CAATCTGAATTCCGGTCTCCC
DNA 2: TGGTGGCTACGACGGGATT
B6: UAACUCU (DNA:RNA)
RNA: B1 RNA with G25U, C26A, G29U, U30C
DNA 1: CAATCTGAATTCCGGTCTCCC
DNA 2: TGGTGGCTACGACGGGATT
B7: UCUGACU (DNA:RNA)
RNA: B1 RNA with G25U, A27U, C28G, G29A, U30C
DNA 1: CAATCTGAATTCCGGTCTCCC
DNA 2: TGGTGGCTACGACGGGATT
B8: AACCUGA (DNA:RNA)
RNA: B1 RNA with G25A, C26A, A27C, G29U, U30G, U31A
DNA 1: CAATCTGAATTCCGGTCTCCC
DNA 2: TGGTGGCTACGACGGGATT
B9: CAACUCG (DNA:RNA)
RNA: B1 RNA with G25C, C26A, G29U, U30C, U31G
DNA 1: CAATCTGAATTCCGGTCTCCC
DNA 2: TGGTGGCTACGACGGGATT
B10: UGUGUUC (DNA:RNA)
RNA: B3 RNA with A28G, C29U, A30U
DNA 1: CAATCTGAATTCCGGTCTCCC
DNA 2: TGGTGGCTACGACGGGATT
B11: CACUGAA (DNA:RNA)
RNA: B1 RNA with G25C, C26A, A27C, C28U, U30A, U31A
DNA 1: CAATCTGAATTCCGGTCTCCC
DNA 2: TGGTGGCTACGACGGGATT
B12: UUCCUUC (DNA:RNA)
RNA: B1 RNA with G25U, C26U, A27C, G29U, U31C
DNA 1: CAATCTGAATTCCGGTCTCCC
DNA 2: TGGTGGCTACGACGGGATT
B13: GUAUGCU (DNA:RNA)
RNA: B1 RNA with C26U, C28U, U30C
DNA 1: CAATCTGAATTCCGGTCTCCC
DNA 2: TGGTGGCTACGACGGGATT
B14: GGUAUGC (DNA:RNA)
RNA: B3 RNA with U25G, C29U, A30G
DNA 1: CAATCTGAATTCCGGTCTCCC
DNA 2: TGGTGGCTACGACGGGATT
B15: GUUAUGC (DNA:RNA)
RNA: B3 RNA with U25G, G26U, C29U, A30G
DNA 1: CAATCTGAATTCCGGTCTCCC
DNA 2: TGGTGGCTACGACGGGATT
B16: UUAUGCU (DNA:RNA)
RNA: B1 RNA with G25U, C26U, C28U, U30C
DNA 1: CAATCTGAATTCCGGTCTCCC
DNA 2: TGGTGGCTACGACGGGATT
B17: CGUAUGC (DNA:RNA)
RNA: B3 RNA with U25C, C29U, A30G
DNA 1: CAATCTGAATTCCGGTCTCCC
DNA 2: TGGTGGCTACGACGGGATT
B18: GGAUGCU (DNA:RNA)
RNA: B1 RNA with C26G, C28U, U30C
DNA 1: CAATCTGAATTCCGGTCTCCC
DNA 2: TGGTGGCTACGACGGGATT
B19: GAGCUUG (DNA:RNA)
RNA: B1 RNA with C26A, A27G, G29U, U31G
DNA 1: CAATCTGAATTCCGGTCTCCC
DNA 2: TGGTGGCTACGACGGGATT
B20: UGUGGCA (DNA:RNA)
RNA: B3 RNA with A28G, C29G, A30C, C31A
DNA 1: CAATCTGAATTCCGGTCTCCC
DNA 2: TGGTGGCTACGACGGGATT
B21: CUAUUUC (DNA:RNA)
RNA: B1 RNA with G25C, C26U, C28U, G29U, U31C
DNA 1: CAATCTGAATTCCGGTCTCCC
DNA 2: TGGTGGCTACGACGGGATT
B22: AGUCAAC (DNA:RNA)
RNA: B3 RNA with U25A, A28C, C29A
DNA 1: CAATCTGAATTCCGGTCTCCC
DNA 2: TGGTGGCTACGACGGGATT
B23: AAUGCAG (DNA:RNA)
RNA: B3 RNA with U25A, G26A, A28G, C31G
DNA 1: CAATCTGAATTCCGGTCTCCC
DNA 2: TGGTGGCTACGACGGGATT
B24: UUGCAUA (DNA:RNA)
RNA: B1 RNA with G25U, C26U, A27G, G29A, U31A
DNA 1: CAATCTGAATTCCGGTCTCCC
DNA 2: TGGTGGCTACGACGGGATT
B25: UUGCAUC (DNA:RNA)
RNA: B1 RNA with G25U, C26U, A27G, G29A, U31C
DNA 1: CAATCTGAATTCCGGTCTCCC
DNA 2: TGGTGGCTACGACGGGATT
B26: UCUUGCA (DNA:RNA)
RNA: B1 RNA with G25U, A27U, C28U, U30C, U31A
DNA 1: CAATCTGAATTCCGGTCTCCC
DNA 2: TGGTGGCTACGACGGGATT
B27: GUGCAUC (DNA:RNA)
RNA: B1 RNA with C26U, A27G, G29A, U31C
DNA 1: CAATCTGAATTCCGGTCTCCC
DNA 2: TGGTGGCTACGACGGGATT
B28: UUGCAGA (DNA:RNA)
RNA: B1 RNA with G25U, C26U, A27G, G29A, U30G, U31A
DNA 1: CAATCTGAATTCCGGTCTCCC
DNA 2: TGGTGGCTACGACGGGATT
B29: GCGUGCA (DNA:RNA)
RNA: B1 RNA with A27G, C28U, U30C, U31A
DNA 1: CAATCTGAATTCCGGTCTCCC
DNA 2: TGGTGGCTACGACGGGATT
B30: UUGCGUC (DNA:RNA)
RNA: B1 RNA with G25U, C26U, A27G, U31C
DNA 1: CAATCTGAATTCCGGTCTCCC
DNA 2: TGGTGGCTACGACGGGATT
B31: GUUCAUC (DNA:RNA)
RNA: B1 RNA with C26U, A27U, G29A, U31C
DNA 1: CAATCTGAATTCCGGTCTCCC
DNA 2: TGGTGGCTACGACGGGATT
B32: UUGCAUG (DNA:RNA)
RNA: B1 RNA with G25U, C26U, A27G, G29A, U31G
DNA 1: CAATCTGAATTCCGGTCTCCC
DNA 2: TGGTGGCTACGACGGGATT
B33: GUGCAUG (DNA:RNA)
RNA: B1 RNA with C26U, A27G, G29A, U31G
DNA 1: CAATCTGAATTCCGGTCTCCC
DNA 2: TGGTGGCTACGACGGGATT
B34: GUGCAUA (DNA:RNA)
RNA: B1 RNA with C26U, A27G, G29A, U31A
DNA 1: CAATCTGAATTCCGGTCTCCC
DNA 2: TGGTGGCTACGACGGGATT
B35: GUGCAGA (DNA:RNA)
RNA: B1 RNA with C26U, A27G, G29A, U30G, U31A
DNA 1: CAATCTGAATTCCGGTCTCCC
DNA 2: TGGTGGCTACGACGGGATT

Changes are numbered by the printed parent chain; changes in the protein carry UniProt numbers. In all, about 16,000 sequences were measured (“ka relative to ugcaugu”: median about 0.096, highest 2% from about 0.35 on). The sample as a whole holds a higher share of the highest values than the screen did.

This assay deals with T1, RBFOX1 RRM RbFoxmut (Fox-RRM*) (Homo sapiens, UniProt Q9NWB1 109-208, R118D;E147R;N151S;E152T).
T1 sequence: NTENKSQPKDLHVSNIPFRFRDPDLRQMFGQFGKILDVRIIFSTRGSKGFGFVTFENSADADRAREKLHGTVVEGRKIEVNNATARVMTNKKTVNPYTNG
The assay can be described thus: EMSA; HiTS-Eq, 1 nM pool, 10 min; buffer printed only for the single-RNA assays: 10 mM Tris pH 7.5, 150 mM NaCl, 3.4 mM EDTA, 0.001% NP-40, 30 C. As to conditions: tags: His6 N-terminal (pET28a); label: 5' 32P. The method in brief:
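These values rest on relative association constants, computed from read-count changes of each RNA species versus the control reaction and normalised to the cognate motif. Reads came from free RNA recovered by 8% native PAGE after purified RbFox RRM (wild type or mutant) at increasing concentrations was equilibrated for 10 min in 50 µL with 1 nM of a 5′-radiolabelled pool with 7 randomized nucleotides and DNA-annealed flanks.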
(In general: In EMSA bound probe runs differently from free probe, usually more slowly.)
For B1, the binding signal was 0.318 KA relative to UGCAUGU.
Regarding B2, the binding signal was 0.0786 KA relative to UGCAUGU.
Turning to B3, the binding signal is 0.0562 KA relative to UGCAUGU.
B4: the binding signal is 0.0695 KA relative to UGCAUGU.
On to B5, for which the binding signal was 0.1 KA relative to UGCAUGU.
On to B6, for which the binding signal was 0.0488 KA relative to UGCAUGU.
Under B7 stands 0.0694 KA relative to UGCAUGU.
As for B8, the binding signal was 0.0413 KA relative to UGCAUGU.
The result for B9 reads 0.142 KA relative to UGCAUGU.
For B10, the binding signal was 0.108 KA relative to UGCAUGU.
With B11, the binding signal is 0.0869 KA relative to UGCAUGU.
As for B12, the binding signal is 0.0735 KA relative to UGCAUGU.
Regarding B13, the binding signal was 0.402 KA relative to UGCAUGU.
The result for B14 reads 0.398 KA relative to UGCAUGU; that for B15, 0.21 KA relative to UGCAUGU.
The result for B16 reads 0.13 KA relative to UGCAUGU.
The result for B17 reads 0.325 KA relative to UGCAUGU; that for B18, 0.142 KA relative to UGCAUGU; that for B19, 0.253 KA relative to UGCAUGU.
B20: the binding signal was 0.136 KA relative to UGCAUGU.
Under B21 stands 0.0582 KA relative to UGCAUGU; under B22, 0.0571 KA relative to UGCAUGU.
On to B23, for which the binding signal is 0.103 KA relative to UGCAUGU.
Take B24: the binding signal was 0.23 KA relative to UGCAUGU.
Under B25 stands 0.432 KA relative to UGCAUGU; under B26, 0.205 KA relative to UGCAUGU; under B27, 0.566 KA relative to UGCAUGU.
For B28, the binding signal was 0.108 KA relative to UGCAUGU.
Consider B29, for which the binding signal is 0.225 KA relative to UGCAUGU.
Under B30 stands 0.126 KA relative to UGCAUGU; under B31, 0.0631 KA relative to UGCAUGU; under B32, 0.909 KA relative to UGCAUGU.
As for B33, the binding signal is 1.39 KA relative to UGCAUGU.
As to B34, the binding signal is 0.153 KA relative to UGCAUGU.
Regarding B35, the binding signal was 0.12 KA relative to UGCAUGU.
